In PubChem BioAssay AID1159580 (chemical genetic matrix, 2015):
Screen size: about 5,500 compounds; about 2,000 (36%) were called active. Roughly 18% stayed inconclusive and do not appear here. No stated cut-off is given here; in the data, active means normalized growth mostly below about 0.91 (no sharp cut-off); inconclusive means no clear call, values can overlap the other calls; inactive means mostly above about 0.92. The list shows a part of the results.

Experiment: chemical genetic growth profiling, strain panel (AID 1159580);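 further: tested at 20 µM; growth read once vehicle control cultures reached saturation at 30 °C; 1 = growth at the plate median or of vehicle wells; lower values mean less growth of the strain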
Conditions: growth OD

Measured: normalized growth

COc1ccc(C(Cl)=C(c2ccc(OC)cc2)c2ccc(OC)cc2)cc1
inactive: S. cerevisiae deletion strains, locus YKL009W, strain mrt4, active compounds read low 1.02 | S. cerevisiae deletion strains, locus YKL068W, active compounds read low 1.02 | S. cerevisiae deletion strains, locus YKL085W, strain MDH1 (second series), active compounds read low 0.98 | S. cerevisiae deletion strains, locus YKL085W, strain MDH1, active compounds read low 0.98 | S. cerevisiae deletion strains, locus YKL160W, strain elf1, active compounds read low 0.993 | S. cerevisiae deletion strains, locus YKL190W, strain CNB1, active compounds read low 1.01 | S. cerevisiae deletion strains, locus YKR001C, strain vps1, active compounds read low 1.01 | S. cerevisiae deletion strains, locus YKR026C, strain gcn3, active compounds read low 1.01 | S. cerevisiae deletion strains, locus YKR091W, strain srl3, active compounds read low 1.04 | S. cerevisiae deletion strains, locus YLL001W, strain dnm1, active compounds read low 1.01 | S. cerevisiae deletion strains, locus YLL026W, active compounds read low 1 | S. cerevisiae deletion strains, locus YLL041C, strain sdh2, active compounds read low 1.02 | S. cerevisiae deletion strains, locus YLR027C, strain aat2, active compounds read low 1.04 | S. cerevisiae deletion strains, locus YLR039C, strain RIC1, active compounds read low 1.01 | S. cerevisiae deletion strains, locus YLR058C, strain SHM2, active compounds read low 1.02 | S. cerevisiae deletion strains, locus YLR102C, strain apc9, active compounds read low 1.02 | S. cerevisiae deletion strains, locus YLR113W, strain HOG1, active compounds read low 0.97 | S. cerevisiae deletion strains, locus YLR221C, strain rsa3, active compounds read low 0.995 | S. cerevisiae deletion strains, locus YLR258W, strain gsy2, active compounds read low 1.02 | S. cerevisiae deletion strains, locus YLR262C, strain YPT6 (second series), active compounds read low 1.07 | S. cerevisiae deletion strains, locus YLR262C, strain YPT6, active compounds read low 1.02 | S. cerevisiae deletion strains, locus YLR268W, strain sec22, active compounds read low 1.01 | S. cerevisiae deletion strains, locus YLR320W, strain mms22, active compounds read low 1.01 | S. cerevisiae deletion strains, locus YLR330W, strain CHS5, active compounds read low 1.01 | S. cerevisiae deletion strains, locus YLR342W, strain FKS1 (second series), active compounds read low 0.988 | S. cerevisiae deletion strains, locus YLR342W, strain FKS1, active compounds read low 1.01 | S. cerevisiae deletion strains, locus YLR357W, strain rsc2, active compounds read low 1.04 | S. cerevisiae deletion strains, locus YLR370C, strain arc18, active compounds read low 0.972 | S. cerevisiae deletion strains, locus YLR371W, strain rom2, active compounds read low 1.03 | S. cerevisiae deletion strains, locus YLR384C, strain iki3, active compounds read low 1.01 | S. cerevisiae deletion strains, locus YLR418C, strain cdc73, active compounds read low 1.06 | S. cerevisiae deletion strains, locus YML016C, strain PPZ1, active compounds read low 1.02 | S. cerevisiae deletion strains, locus YML032C, strain rad52, active compounds read low 1 | S. cerevisiae deletion strains, locus YML120C, strain ndi1, active compounds read low 0.982 | S. cerevisiae deletion strains, locus YML124C, strain tub3, active compounds read low 1.03 | S. cerevisiae deletion strains, locus YMR058W, strain fet3, active compounds read low 1.05 | S. cerevisiae deletion strains, locus YMR078C, strain ctf18, active compounds read low 1.03 | S. cerevisiae deletion strains, locus YMR125W, strain sto1, active compounds read low 1.01 | S. cerevisiae deletion strains, locus YMR129W, active compounds read low 0.998 | S. cerevisiae deletion strains, locus YMR205C, strain PFK2, active compounds read low 1.03 | S. cerevisiae deletion strains, locus YMR223W, strain ubp8, active compounds read low 1.02 | S. cerevisiae deletion strains, locus YMR231W, strain pep5, active compounds read low 1.02 | S. cerevisiae deletion strains, locus YMR263W, strain SAP30, active compounds read low 1.04 | S. cerevisiae deletion strains, locus YMR307W, strain GAS1, active compounds read low 1 | S. cerevisiae deletion strains, locus YNL067W, strain RPL9B, active compounds read low 1.03 | S. cerevisiae deletion strains, locus YNL071W, strain lat1, active compounds read low 1.03 | S. cerevisiae deletion strains, locus YNL128W, strain TEP1, active compounds read low 1.03 | S. cerevisiae deletion strains, locus YNL183C, strain NPR1, active compounds read low 0.905 | S. cerevisiae deletion strains, locus YNL209W, strain ssb2, active compounds read low 1 | S. cerevisiae deletion strains, locus YNL233W, strain BNI4, active compounds read low 1.02 | S. cerevisiae deletion strains, locus YNL248C, strain rpa49, active compounds read low 0.962 | S. cerevisiae deletion strains, locus YNL250W, strain rad50, active compounds read low 1.05 | S. cerevisiae deletion strains, locus YNL271C, strain bni1, active compounds read low 1.01 | S. cerevisiae deletion strains, locus YNL298W, strain CLA4, active compounds read low 1.01 | S. cerevisiae deletion strains, locus YNL307C, strain MCK1, active compounds read low 1.02 | S. cerevisiae deletion strains, locus YNL322C, strain KRE1 (second series), active compounds read low 1.03 | S. cerevisiae deletion strains, locus YNR049C, strain mso1, active compounds read low 0.977 | S. cerevisiae deletion strains, locus YNR052C, strain pop2, active compounds read low 1.02 | S. cerevisiae deletion strains, locus YOL006C, strain TOP1, active compounds read low 1.12 | S. cerevisiae deletion strains, locus YOL012C, strain htz1 1.9 | S. cerevisiae deletion strains, locus YOL147C, strain pex11, active compounds read low 1.02 | S. cerevisiae deletion strains, locus YOR001W, strain rrp6, active compounds read low 1.04 | S. cerevisiae deletion strains, locus YOR061W, strain CKA2, active compounds read low 1.01 | S. cerevisiae deletion strains, locus YOR069W, strain VPS5, active compounds read low 1.02 | S. cerevisiae deletion strains, locus YOR070C, strain gyp1, active compounds read low 1.02 | S. cerevisiae deletion strains, locus YOR080W, strain dia2, active compounds read low 0.995 | S. cerevisiae deletion strains, locus YOR083W, strain WHI5, active compounds read low 1.02 | S. cerevisiae deletion strains, locus YOR106W, strain vam3, active compounds read low 1.07 | S. cerevisiae deletion strains, locus YOR136W, strain idh2, active compounds read low 1.01 | S. cerevisiae deletion strains, locus YOR144C, strain elg1, active compounds read low 1.01 | S. cerevisiae deletion strains, locus YOR184W, strain ser1, active compounds read low 1 | S. cerevisiae deletion strains, locus YOR231W, strain MKK1, active compounds read low 0.981 | S. cerevisiae deletion strains, locus YOR265W, strain rbl2, active compounds read low 0.996 | S. cerevisiae deletion strains, locus YOR270C, strain vph1, active compounds read low 1.09 | S. cerevisiae deletion strains, locus YOR290C, strain snf2, active compounds read low 1 | S. cerevisiae deletion strains, locus YOR316C, strain cot1, active compounds read low 1.02 | S. cerevisiae deletion strains, locus YPL051W, strain arl3, active compounds read low 0.99 | S. cerevisiae deletion strains, locus YPL055C, strain LGE1, active compounds read low 1.01 | S. cerevisiae deletion strains, locus YPL078C, strain atp4, active compounds read low 1.04 | S. cerevisiae deletion strains, locus YPL106C, strain sse1, active compounds read low 1.01 | S. cerevisiae deletion strains, locus YPL240C, strain hsp82, active compounds read low 0.989 | S. cerevisiae deletion strains, locus YPL241C, strain CIN2, active compounds read low 1.01 | S. cerevisiae deletion strains, locus YPL256C, strain CLN2, active compounds read low 0.964 | S. cerevisiae deletion strains, locus YPR119W, strain clb2, active compounds read low 1.02 | S. cerevisiae deletion strains, locus YPR141C, strain kar3, active compounds read low 1.02 | S. cerevisiae deletion strains, locus YPR163C, strain tif3, active compounds read low 1.03 | S. cerevisiae deletion strains, locus YPR167C, strain met16, active compounds read low 1.02 | S. cerevisiae deletion strains, strain wtn01, active compounds read low 1.02 | S. cerevisiae strains, strain wild type, active compounds read low 1.02
